Laboratory results reported in ChEMBL document CHEMBL1961873, “Compounds: GSK PKIS; Assays: Nanosyn kinase panel” (2012).
Several values for one entry are separate records, joined by “and”; a condition that tells them apart may be missing. Equal entries are not always repeated.

What was measured:
[1] = target: T1, Tyrosine-protein kinase receptor TYRO3 (Homo sapiens) (UniProt Q06418); settings: at 1 µM
T1 sequence (whole entry): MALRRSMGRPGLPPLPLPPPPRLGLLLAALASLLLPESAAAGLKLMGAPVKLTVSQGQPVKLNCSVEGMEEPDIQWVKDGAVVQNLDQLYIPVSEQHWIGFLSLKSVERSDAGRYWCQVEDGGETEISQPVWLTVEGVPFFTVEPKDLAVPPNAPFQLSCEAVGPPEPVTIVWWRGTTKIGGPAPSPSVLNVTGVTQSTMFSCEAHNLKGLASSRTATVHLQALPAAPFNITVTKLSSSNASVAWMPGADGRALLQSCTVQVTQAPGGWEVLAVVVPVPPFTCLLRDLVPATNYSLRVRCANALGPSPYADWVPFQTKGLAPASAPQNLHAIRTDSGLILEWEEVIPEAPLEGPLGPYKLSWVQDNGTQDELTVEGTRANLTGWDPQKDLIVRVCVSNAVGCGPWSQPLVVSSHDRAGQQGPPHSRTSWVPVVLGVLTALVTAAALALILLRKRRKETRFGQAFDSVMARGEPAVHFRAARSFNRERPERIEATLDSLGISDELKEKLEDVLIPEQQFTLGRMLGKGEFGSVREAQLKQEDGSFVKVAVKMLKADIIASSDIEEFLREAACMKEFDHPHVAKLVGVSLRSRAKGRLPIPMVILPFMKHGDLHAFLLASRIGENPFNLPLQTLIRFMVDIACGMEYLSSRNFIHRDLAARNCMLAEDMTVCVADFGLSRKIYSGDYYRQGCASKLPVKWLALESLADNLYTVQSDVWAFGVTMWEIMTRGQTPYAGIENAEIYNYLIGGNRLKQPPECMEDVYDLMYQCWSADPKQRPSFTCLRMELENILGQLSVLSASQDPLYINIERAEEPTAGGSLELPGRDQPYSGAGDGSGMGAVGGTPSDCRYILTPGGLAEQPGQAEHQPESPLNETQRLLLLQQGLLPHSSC

[2] = target: Tyrosine-protein kinase Yes (Homo sapiens) (UniProt P07947); settings: at 0.1 µM
[3] = target: Tyrosine-protein kinase Yes (Homo sapiens) (UniProt P07947); settings: at 1 µM
[4] = target: T2, Tyrosine-protein kinase ZAP-70 (Homo sapiens) (UniProt P43403); settings: at 0.1 µM
T2 sequence (whole entry): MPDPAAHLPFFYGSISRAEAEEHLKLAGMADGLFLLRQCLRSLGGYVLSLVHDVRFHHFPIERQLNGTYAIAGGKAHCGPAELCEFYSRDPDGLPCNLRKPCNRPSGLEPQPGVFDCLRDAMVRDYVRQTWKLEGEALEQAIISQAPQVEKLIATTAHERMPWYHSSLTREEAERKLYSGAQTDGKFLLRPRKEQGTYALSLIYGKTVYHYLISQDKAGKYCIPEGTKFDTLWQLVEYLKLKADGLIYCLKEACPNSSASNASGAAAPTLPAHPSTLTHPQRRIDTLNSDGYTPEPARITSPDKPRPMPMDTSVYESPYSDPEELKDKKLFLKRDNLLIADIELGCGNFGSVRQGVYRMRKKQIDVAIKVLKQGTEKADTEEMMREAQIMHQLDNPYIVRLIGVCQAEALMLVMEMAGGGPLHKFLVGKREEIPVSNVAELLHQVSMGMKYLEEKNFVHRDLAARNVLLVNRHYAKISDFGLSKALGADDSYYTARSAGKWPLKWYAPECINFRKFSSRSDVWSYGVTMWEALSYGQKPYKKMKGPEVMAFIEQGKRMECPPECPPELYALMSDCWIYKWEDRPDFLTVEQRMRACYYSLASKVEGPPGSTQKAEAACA

[5] = target: T2, Tyrosine-protein kinase ZAP-70 (Homo sapiens); settings: at 1 µM
[6] = target: Serine/threonine-protein kinase B-raf (Homo sapiens) (UniProt P15056); settings: at 0.1 µM
[7] = target: Serine/threonine-protein kinase B-raf (Homo sapiens) (UniProt P15056); settings: at 1 µM
[8] = test system: Serine/threonine-protein kinase B-raf (Homo sapiens), P15056 [V600E]; settings: at 0.1 µM
[9] = test system: Serine/threonine-protein kinase B-raf (Homo sapiens), P15056 [V600E]; settings: at 1 µM
[10] = target: RAF proto-oncogene serine/threonine-protein kinase (Homo sapiens) (UniProt P04049); settings: at 0.1 µM;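 further: values are mean CRAF kinase inhibition from profiling of the GSK Published Kinase Inhibitor Set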
Sequence of RAF proto-oncogene serine/threonine-protein kinase (Homo sapiens) (P04049 whole entry): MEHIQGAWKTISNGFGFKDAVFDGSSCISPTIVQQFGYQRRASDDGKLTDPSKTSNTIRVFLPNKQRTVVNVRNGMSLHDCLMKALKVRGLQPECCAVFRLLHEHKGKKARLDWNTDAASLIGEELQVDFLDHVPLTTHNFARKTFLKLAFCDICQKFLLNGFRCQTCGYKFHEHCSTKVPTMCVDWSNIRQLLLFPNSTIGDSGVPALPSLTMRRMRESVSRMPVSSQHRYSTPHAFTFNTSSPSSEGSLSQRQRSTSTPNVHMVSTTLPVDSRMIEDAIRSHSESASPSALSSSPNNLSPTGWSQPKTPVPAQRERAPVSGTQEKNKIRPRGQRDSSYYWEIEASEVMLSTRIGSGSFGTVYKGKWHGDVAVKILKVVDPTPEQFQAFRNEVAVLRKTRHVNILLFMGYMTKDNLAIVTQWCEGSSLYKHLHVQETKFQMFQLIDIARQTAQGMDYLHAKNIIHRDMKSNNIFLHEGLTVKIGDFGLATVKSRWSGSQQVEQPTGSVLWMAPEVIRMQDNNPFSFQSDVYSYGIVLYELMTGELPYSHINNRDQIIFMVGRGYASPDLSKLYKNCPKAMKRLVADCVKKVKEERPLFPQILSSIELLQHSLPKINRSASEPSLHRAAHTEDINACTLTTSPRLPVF

Sequence of Serine/threonine-protein kinase B-raf (Homo sapiens), P15056 [V600E] (P15056 whole entry V600E): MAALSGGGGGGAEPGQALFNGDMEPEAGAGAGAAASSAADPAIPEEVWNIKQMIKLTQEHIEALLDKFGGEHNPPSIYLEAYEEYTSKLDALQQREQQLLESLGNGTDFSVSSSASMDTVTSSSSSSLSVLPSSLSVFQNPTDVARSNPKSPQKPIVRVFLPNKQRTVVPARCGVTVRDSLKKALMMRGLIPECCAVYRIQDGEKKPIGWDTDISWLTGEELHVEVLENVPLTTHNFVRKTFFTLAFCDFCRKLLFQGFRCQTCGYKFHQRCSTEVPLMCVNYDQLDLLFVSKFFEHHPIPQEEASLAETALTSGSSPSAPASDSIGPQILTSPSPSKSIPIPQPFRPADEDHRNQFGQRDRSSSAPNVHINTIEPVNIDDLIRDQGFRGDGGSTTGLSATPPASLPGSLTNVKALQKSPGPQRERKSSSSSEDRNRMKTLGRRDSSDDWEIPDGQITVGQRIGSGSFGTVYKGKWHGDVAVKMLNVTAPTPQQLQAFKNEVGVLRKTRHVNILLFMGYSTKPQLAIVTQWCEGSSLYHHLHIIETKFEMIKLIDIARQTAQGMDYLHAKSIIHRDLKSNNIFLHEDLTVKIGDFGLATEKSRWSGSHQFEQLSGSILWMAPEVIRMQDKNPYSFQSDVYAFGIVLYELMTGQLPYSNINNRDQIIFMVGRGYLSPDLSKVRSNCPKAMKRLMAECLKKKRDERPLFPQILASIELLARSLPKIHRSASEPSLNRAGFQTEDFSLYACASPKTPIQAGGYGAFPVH
Sequence of Tyrosine-protein kinase Yes (Homo sapiens) (P07947 2-543 limits assumed): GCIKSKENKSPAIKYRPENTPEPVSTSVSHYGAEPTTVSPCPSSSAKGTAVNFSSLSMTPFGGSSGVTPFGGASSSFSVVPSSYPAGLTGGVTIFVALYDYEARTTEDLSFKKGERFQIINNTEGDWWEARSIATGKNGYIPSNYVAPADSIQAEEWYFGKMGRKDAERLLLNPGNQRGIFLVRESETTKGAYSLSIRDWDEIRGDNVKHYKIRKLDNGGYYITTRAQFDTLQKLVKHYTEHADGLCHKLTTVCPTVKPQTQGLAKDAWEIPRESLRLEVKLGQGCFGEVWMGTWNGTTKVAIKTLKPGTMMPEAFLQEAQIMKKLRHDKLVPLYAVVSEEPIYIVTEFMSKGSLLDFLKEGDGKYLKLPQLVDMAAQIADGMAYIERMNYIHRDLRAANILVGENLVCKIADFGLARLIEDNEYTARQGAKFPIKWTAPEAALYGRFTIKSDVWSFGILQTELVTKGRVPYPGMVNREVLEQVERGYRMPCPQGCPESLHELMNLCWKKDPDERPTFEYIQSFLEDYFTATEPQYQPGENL
Sequence of Serine/threonine-protein kinase B-raf (Homo sapiens) (P15056 whole entry): as the sequence (P15056 whole entry V600E) above, with E600V counted along it

Structure (SMILES)	inhibition [1]	inhibition [2]	inhibition [3]	inhibition [4]	inhibition [5]	inhibition [6]	inhibition [7]	inhibition [8]	inhibition [9]	inhibition [10]
O=C(O[C@H]1CN[C@H](C#Cc2cc3ncnc(Nc4ccc5c(cnn5Cc5ccccc5)c4)c3s2)C1)N1CCOCC1	1.4%	1.73%	23.1%	-4.53%	2.2%	-0.55%	-2.69%	-0.19%	-0.28%	-0.85%
COc1ccccc1-c1cc(/C=C2\C(=O)Nc3ncc(Br)cc32)cc(Br)c1O	3.41%	-0.07%	12.9%	2.43%	6.67%	6.58%	10.5%	7.25%	8.04%	-0.19%
NS(=O)(=O)c1ccc(N/N=C2\C(=O)Nc3ccc(C(=O)NCc4ccncc4)cc32)cc1	8.28%	4.07%	17.1%	2.55%	3.8%	14.8%	56.7%	15.1%	56.3%	0.58%
CC(C)c1ccc(-c2cc(-c3c[nH]nc3-c3ccccn3)ccn2)cc1	2.71%	0.42%	0.34%	1.32%	1.31%	0.6%	3.57%	0%	3.39%	1.14%
CN1CCN(Cc2ccc(-c3cc4ncnc(Nc5ccc(OCc6cccc(F)c6)c(Cl)c5)c4s3)o2)CC1	12.4% and 17.4%	14% and 15.7%	58.6% and 60.3%	1.12% and 6.43%	7.67% and 11.7%	4.33% and 8.54%	5.51% and 9.42%	3.61% and 9.64%	4.75% and 9.2%	-0.28% and 16.3%
CNC(=O)c1ncccc1Nc1nc(Nc2cc3c(cc2OC)CCCN3C(=O)CN(C)C)nc2[nH]ccc12	5.61%	0.73%	-1.63%	-0.5%	2.99%	4.31%	4.44%	5.35%	9.32%	-1.22%
FC(F)(F)CNc1nccc(-c2cnn3ncccc23)n1	2.17%	1.28%	1.55%	0.71%	1.8%	4.03%	3.85%	3.08%	2.52%	-1.22%
COc1c(C(N)=O)cc(-c2ccc(Cl)cc2)cc1-c1ccc(S(N)(=O)=O)cc1	2.96%	1.57%	4.52%	2.39%	4.12%	6.5%	8.57%	4.06%	3.68%	2.31%
CN1CCC(n2cnc(-c3ccc(F)cc3)c2-c2ccnc(NCCO)n2)CC1	5.81%	2.55%	8.81%	2.9%	-0.3%	5.28%	8.68%	4.16%	8.41%	-1.57%
O=C(O[C@H]1CN[C@H](C#Cc2cc3ncnc(Nc4ccc5c(ccn5Cc5cc(F)ccc5F)c4)c3s2)C1)N1CCOCC1	3.08%	0.85%	8.22%	0.89%	2.72%	6%	6.76%	6.11%	6.31%	1.88%
N#Cc1cccc(Nc2ncc(-c3ccccc3)o2)c1	6.8%	2.87%	17.7%	0.3%	1.57%	3.08%	3.51%	3.18%	4.57%	-1.08%
CS(=O)(=O)Nc1ccc(-c2cc(-c3ccccc3)cc(C(N)=O)c2N)cc1	0.42%	0.79%	4.67%	-2.43%	-3.4%	2.34%	3.97%	2.93%	3.58%	-0.86%
NS(=O)(=O)c1cccc(N/C=C2\C(=O)Nc3ccccc32)c1	8.3%	4.04%	9.49%	1.68%	4.58%	6.24%	7.76%	6.39%	7.82%	-0.16%
O=C1Nc2ccccc2/C1=C1\CCc2cc(O)ccc21	18.8%	3.94%	13.6%	3.48%	7.74%	6.96%	9.83%	8.49%	8.96%	0.39%
CC1(C)CC(n2cnc(-c3ccc(F)cc3)c2-c2ccnc(N)n2)CC(C)(C)N1	5.65%	0.2%	7.25%	0.52%	2.37%	1.97%	1.13%	1.52%	0.8%	6.47%
Fc1cccc(COc2ccc(Nc3ncncc3C#Cc3ccccc3)cc2Cl)c1	9.44%	4.11%	3.65%	2.29%	1.11%	6.77%	4.45%	6.66%	5.53%	-0.3%

Structure (SMILES)	inhibition [1]	inhibition [2]	inhibition [3]	inhibition [4]	inhibition [5]	inhibition [6]	inhibition [7]	inhibition [8]	inhibition [9]	inhibition [10]
Cc1cc(O)cc(C)c1/C=C/c1cncc(C(=O)OC(C)(C)C)c1	4.32%	5.5%	31.1%	1.34%	1.02%	4.14%	7.71%	3.83%	6.09%	3.1%
COc1cc(N2CCN(C(C)C)CC2)ccc1Nc1nc(Nc2cccc(F)c2C(=O)O)c2cc[nH]c2n1	3.99%	1.69%	8.64%	2.69%	7.8%	6.1%	7.89%	6.27%	7.5%	1.76%
COc1cc(N2CCN(C(C)C)CC2)ccc1Nc1nc(Nc2cccc3ncccc23)c2cc[nH]c2n1	-0.92%	-0.19%	1.79%	-0.91%	-0.16%	-0.4%	0.61%	0.32%	1.11%	0.02%
Fc1ccc(Nc2nccc(-c3c(-c4ccc(C(F)(F)F)cc4)nn4ncccc34)n2)cc1F	1.88%	-0.6%	1.12%	2.29%	2.38%	3.42%	6.75%	3.45%	6.03%	4.84%
CN1CCC(C(=O)Nc2n[nH]c3nc(-c4ccc(O)cc4)c(Br)cc23)CC1	7.08% and 4.86%	4% and 0.88%	10.6% and 3.33%	-0.14% and 0.65%	2.21% and 2.11%	9.05% and 4.77%	16% and 14.5%	9.4% and 4.5%	13.8% and 8.76%	13% and -0.38%
Cc1cc(O)cc(C)c1/C=C/c1cncc(C(N)=O)c1	6.32%	6.53%	32.2%	2.11%	2.46%	4.77%	11.2%	3.8%	8.78%	-1.23%
c1ccc(-c2n[nH]cc2-c2ccnc(-c3ccc(OCCn4ccnc4)cc3)c2)nc1	1.47%	1.05%	8.13%	2.15%	2.34%	2.04%	1.85%	0.71%	1.34%	-0.53%
Nc1ncnc2occ(-c3ccc(NC(=O)Nc4cc(C(F)(F)F)ccc4F)cc3)c12	35.9% and 19%	6.63% and 1.99%	32.5% and 23.6%	1.41% and -6.7%	3.15% and -0.06%	2.87% and -2.08%	7.26% and 0.64%	2.85% and -0.81%	11.3% and 5.32%	-9.78% and -3.09%
CNC(=O)c1sc(-n2cnc3cc(OC)c(OC)cc32)cc1OCc1ccccc1C(F)(F)F	3.54%	3.33%	6.76%	-0.03%	-1.04%	6.42%	6.14%	4.01%	4.66%	1.81%
CS(=O)(=O)CCNCc1ccc(-c2ccc3ncnc(Nc4ccc(OCc5ccccc5)cc4)c3c2)o1	4.25%	9.54%	42.1%	0.98%	2.51%	4.6%	6.13%	3.8%	3.33%	-0.67%
COC(=O)Nc1nc2ccc(Oc3ccc(NC(=O)Nc4cc(C(F)(F)F)ccc4F)cc3)cc2s1	40%	4.21%	11.5%	1.19%	-0.75%	2.35%	22.1%	2.96%	37.3%	8.71%
COc1cc(Nc2ncc(-c3ccccc3)o2)cc(OC)c1	8.91%	5.8%	39.5%	2.8%	1.02%	7.08%	6.68%	5.31%	3.47%	0.47%
COc1cccc(-n2ncc3c(N/N=C/c4ccc(C(=O)NCCN(C)C)cc4)ncnc32)c1	60.6%	58.5%	86%	-2.3%	4.14%	11.1%	27.8%	9.71%	23.6%	2.11%
CN(C)CCNC(=O)Nc1ccc(N(C)c2ccnc(Nc3ccc(CS(C)(=O)=O)cc3)n2)cc1	5.87%	0.55%	2.71%	1.7%	1.48%	4.53%	5.12%	5.5%	6.71%	-0.51%
Nc1nonc1-c1nc2cnccc2n1C1CC1	4.53% and 2.7%	-0.59% and 1.1%	1.1% and 2.73%	0.56% and -1.17%	3.98% and -1.48%	5.09% and 3.82%	9.07% and 5.15%	4.37% and 3.69%	8.28% and 5.87%	6.05% and 2.66%
